Experimental data reported in PubChem BioAssay (NCATS).
Records with an inconclusive call do not appear. Unmarked numbers belong to inactive results. The source made the active and inactive calls. Unless noted, the call rests on the fitted dose curve; in most records, active means well fitted curve in the direction sought with a large enough effect; inconclusive means small, poorly fitted or top-dose-only effect, or another doubt; inactive means no such curve, though single readings can be large; an effect the other way counts as inactive or inconclusive.

Tested on: not listed separately
Assay: Primary qHTS for small molecule stabilizers of the endoplasmic reticulum resident proteome: Secreted ER Calcium Modulated Protein (SERCaMP) assay (AID 1508630); further: on the % scale 0 is the no-effect control and ±100 the full control effect
Conditions: SH-SY5Y GLuc-SERCaMP (Gaussia luciferase released on ER calcium loss) secretion, thapsigargin, luminescence; series mostly up to 38.4 µM; activity change, negative = inhibition: at the top concentration
How it was run: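 GLuc-SERCaMP-expressing SH-SY5Y cells, pretreated 16 h with compound, are challenged with thapsigargin to empty ER calcium stores; after 4 h, coelenterazine is added directly to the medium and luminescence is imaged.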

Row | Compound | activity change, negative = inhibition | Potency
1 | CCN(CC)C(=O)c1ccc(C2=CC3(CCNCC3)Oc3cccc(O)c32)cc1 | -29.3% | 
2 | C[C@]12CC[C@H]3[C@@H](CCC4=CC(=O)CC[C@@]43C)[C@H]1CC[C@H]2OC(=O)CCC1CCCC1 | 125% | 
3 | CN[C@@H]1Cc2cccc3[nH]c(=O)n(c23)C1 | 22.6% | 
4 | O=C1C=CC[C@@H]2[C@H]3CCCN4CCC[C@@H](CN12)[C@@H]34 |  | inactive
5 | C[C@@H]1O[C@H](C[N+](C)(C)C)C[C@H]1O | 26.2% | 
6 | CN(C)NC(=O)CCC(=O)O | 32.7% | 
7 | C[C@]12CC[C@@H]3[C@@H](CCC4=CC(=O)CC[C@@H]43)[C@@H]1CC[C@@H]2OC(=O)CCc1ccccc1 | 33.5% | 
8 | CC(C)NC(C)Cc1ccc(I)cc1 (configuration not stated) | -4.75% | 
9 | CCNC(=O)CC1N=C(c2ccc(Cl)cc2)c2cc(OC)ccc2-n2c(C)nnc21 (configuration not stated) | 179% | 
10 | O=S(=O)(c1ccc(Cl)cc1)c1ccc(Cl)cc1 | -5.1% [at 76.3 µM] | 
11 | CCCCOC(=O)c1ccccc1C(=O)OCc1ccccc1 | 30.4% [at 76.3 µM] | 
12 | CCCN1CCO[C@@H]2c3cc(O)ccc3OC[C@H]21 |  | inactive
13 | Cc1ccccc1-n1c(Cn2cnc3c(N)ncnc32)nc2cccc(C)c2c1=O | 6.54% | 
14 | O=C(Oc1ccc([N+](=O)[O-])cc1)N1CCC(C(O)(c2ccc3c(c2)OCO3)c2ccc3c(c2)OCO3)CC1 | -4.39% | 
15 | CCNC(=O)C[C@@H]1N=C(c2ccc(Cl)cc2)c2cc(OC)ccc2-n2c(C)nnc21 | 0% | 
16 | CCOC(=O)c1c(C(C#N)=CN)c2ccc(Cl)c(Cl)c2n1C | 49.6% | 
17 | O=c1cccc2n1CC1CNC[C@H]2C1 | -30.5% | 
18 | CC(C)[C@]12O[C@H]1[C@@H]1O[C@]13[C@]1(O[C@H]1C[C@H]1C4=C(CC[C@@]13C)C(=O)OC4)[C@@H]2O | 249% | 
19 | CC[C@@]1(O)C(=O)OCc2c1cc1n(c2=O)Cc2cc3ccccc3nc2-1 |  | inactive
20 | CCOP(=O)(OCC)C(C)NC(=O)N(CCCl)N=O (configuration not stated) | 0% | 

Row | Compound | activity change, negative = inhibition | Potency
21 | O=S(=O)(F)Cc1ccccc1 | 10% | 
22 | O=C(N[C@H]1CN2CCC1CC2)c1ccc(Cl)cc1 |  | inactive
23 | COc1ccc(C(=O)c2c(C)n(CCN3CCOCC3)c3cc(I)ccc23)cc1 |  | inactive
24 | COc1ccc2c(c[n+](C)c3c4cc5c(cc4ccc23)OCO5)c1OC |  | inactive
25 | C[C@](O)(COc1ccc(C#N)cc1)C(=O)Nc1ccc(C#N)c(C(F)(F)F)c1 | 104% | 
26 | Clc1ccccc1C(c1ccccc1)(c1ccccc1)n1cccn1 | 37.7% | 
27 | COc1cc([C@@H]2c3cc4c(cc3[C@@H](O)C3COC(=O)C32)OCO4)cc(OC)c1O (some centres not stated) | 11.2% | 
28 | C#CC1(O)CCC2C3CCC4=CC(=O)CCC4(C)C3CCC21C (configuration not stated) | 97.9% | 
29 | COC(=O)[C@@H](N)CCCN=C(N)N[N+](=O)[O-] | 54.4% | 
30 | CC(C)Oc1cccc(NC(=O)c2ccccc2C(F)(F)F)c1 | 16% [at 76.3 µM] | 
31 | CCCC[N+]1(C)[C@H]2CC(OC(=O)[C@H](CO)c3ccccc3)C[C@H]1[C@H]1O[C@H]12 (some centres not stated) | -84.3% | 
32 | CCCCCC[C@H]1C(=O)O[C@H](C)[C@H](NC(=O)c2cccc(NC=O)c2O)C(=O)O[C@@H](C)[C@@H]1OC(=O)CC(C)C | 7.44% | 
33 | CN1[C@H]2CC(O)C[C@H]1[C@H]1O[C@H]12 (some centres not stated) | 97% | 
34 | CC(C)[C@H]1C(=O)N[C@H](CO)Cc2c[nH]c3cccc(c23)N1C | 210% | 
35 | NC1CC1c1ccccc1 (configuration not stated) |  | inactive
36 | NCCc1c[nH]c2ccccc12 |  | inactive
37 | CC(C)(O)C(=O)Nc1ccc([N+](=O)[O-])c(C(F)(F)F)c1 | 173% | 
38 | CCN1C[C@]2(OC(=O)c3ccccc3NC(C)=O)CC[C@H](OC)[C@@]34[C@H]5CC6[C@@H](OC)C[C@](O)(C(C[C@@H]23)[C@@H]14)[C@@]5(O)[C@@H]6OC | -8.3% | 
39 | O=S(=O)(CC1CS1)c1ccc(Oc2ccccc2)cc1 (configuration not stated) | 69.8% | 

Target: Cytochrome P450 2C9 (Homo sapiens) (UniProt P11712)
Sequence (P11712 whole entry, looked up): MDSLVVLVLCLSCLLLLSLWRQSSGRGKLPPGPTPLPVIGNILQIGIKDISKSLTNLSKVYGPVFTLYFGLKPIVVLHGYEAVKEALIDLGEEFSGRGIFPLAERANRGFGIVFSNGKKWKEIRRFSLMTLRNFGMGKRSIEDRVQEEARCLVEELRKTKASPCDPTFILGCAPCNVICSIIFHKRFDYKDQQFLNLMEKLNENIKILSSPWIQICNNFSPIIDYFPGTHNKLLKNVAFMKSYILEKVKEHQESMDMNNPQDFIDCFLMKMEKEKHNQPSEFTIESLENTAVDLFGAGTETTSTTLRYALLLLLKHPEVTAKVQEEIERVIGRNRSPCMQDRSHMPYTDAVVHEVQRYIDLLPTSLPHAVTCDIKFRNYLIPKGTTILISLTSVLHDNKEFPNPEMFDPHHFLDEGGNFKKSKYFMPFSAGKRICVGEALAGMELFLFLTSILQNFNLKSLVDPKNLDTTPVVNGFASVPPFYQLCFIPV
Assay: Cytochrome P450 family 2 subfamily C member 9 (CYP2C9) small molecule antagonists: luciferase biochemical (cell-free) qHTS assay (AID 1645842; active means well fitted curve in the direction sought with a large enough effect in the repeat runs; an effect the other way counts as inactive or inconclusive; further: potency means the concentration at half of the fitted maximal effect; nearly all actives have a fitted effect of over 55% in size)
Conditions: P450-Glo CYP2C9 enzyme assay, luciferin luminescence; series mostly up to 57.4 µM; activity change, negative = inhibition: at the top concentration
How it was run: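 Luminescence, after 20 min with luciferin detection reagent, reflected CYP2C9 turnover during a 1 h NADPH-driven reaction at 37C. Enzyme-substrate mix contained 0.4% bovine serum albumin and was preincubated with compound 10 min at room temperature.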

Row | Compound | Potency
40 | O=S(=O)(c1ccc(Cl)cc1)c1ccc(Cl)cc1 | 27.8 µM (active)
41 | CCCCOC(=O)c1ccccc1C(=O)OCc1ccccc1 | 8.2 µM (active)
42 | CC(C)Oc1cccc(NC(=O)c2ccccc2C(F)(F)F)c1 | 5.97 µM (active)

Tested on: not listed separately
Assay: Cytotoxicity counterscreen for inhibitors of SARS-CoV-2 cell entry (AID 1645845; calls by dose curve; further: nearly all actives have a fitted effect of over 50% in size; on activity change, negative = cytotoxicity: on the % scale 0 is the no-effect control and ±100 the full control effect)
Conditions: cell viability (SARS-CoV-2 entry assay cells); series mostly up to 57.1 µM; activity change, negative = cytotoxicity: at the top concentration
How it was run: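 HEK293-ACE2 cells (Expi293F stably expressing human ACE2) seeded overnight, then compound for 1 h plus 48 h at 37C. Viability as ATP content by luminescence; normalized to wells with cells and media-only wells.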

Row | Compound | activity change, negative = cytotoxicity [%] | outcome | Potency
43 | CCN(CC)C(=O)c1ccc(C2=CC3(CCNCC3)Oc3cccc(O)c32)cc1 | 3.35 |  | 
44 | C[C@]12CC[C@H]3[C@@H](CCC4=CC(=O)CC[C@@]43C)[C@H]1CC[C@H]2OC(=O)CCC1CCCC1 |  | inactive | 
45 | CN[C@@H]1Cc2cccc3[nH]c(=O)n(c23)C1 |  | inactive | 
46 | O=C1C=CC[C@@H]2[C@H]3CCCN4CCC[C@@H](CN12)[C@@H]34 | -9.35 |  | 
47 | CN(C)NC(=O)CCC(=O)O | -0.698 |  | 
48 | C[C@]12CC[C@@H]3[C@@H](CCC4=CC(=O)CC[C@@H]43)[C@@H]1CC[C@@H]2OC(=O)CCc1ccccc1 |  | inactive | 
49 | CC(C)NC(C)Cc1ccc(I)cc1 (configuration not stated) |  | inactive | 
50 | CCCN1CCO[C@@H]2c3cc(O)ccc3OC[C@H]21 | -28.9 |  | 
51 | Cc1ccccc1-n1c(Cn2cnc3c(N)ncnc32)nc2cccc(C)c2c1=O |  | inactive | 
52 | O=C(Oc1ccc([N+](=O)[O-])cc1)N1CCC(C(O)(c2ccc3c(c2)OCO3)c2ccc3c(c2)OCO3)CC1 |  | inactive | 
53 | CCNC(=O)C[C@@H]1N=C(c2ccc(Cl)cc2)c2cc(OC)ccc2-n2c(C)nnc21 | -1.19 |  | 
54 | CCOC(=O)c1c(C(C#N)=CN)c2ccc(Cl)c(Cl)c2n1C | 1.38 |  | 
55 | O=c1cccc2n1CC1CNC[C@H]2C1 | 0.739 |  | 
56 | CCOP(=O)(OCC)C(C)NC(=O)N(CCCl)N=O (configuration not stated) |  |  | inactive
57 | O=S(=O)(F)Cc1ccccc1 |  | inactive | 
58 | O=C(N[C@H]1CN2CCC1CC2)c1ccc(Cl)cc1 |  | inactive | 
59 | COc1ccc(C(=O)c2c(C)n(CCN3CCOCC3)c3cc(I)ccc23)cc1 | -39.9 |  | 
60 | C[C@](O)(COc1ccc(C#N)cc1)C(=O)Nc1ccc(C#N)c(C(F)(F)F)c1 | -21 |  | 
61 | Clc1ccccc1C(c1ccccc1)(c1ccccc1)n1cccn1 | -9.79 |  | 
62 | COc1cc([C@@H]2c3cc4c(cc3[C@@H](O)C3COC(=O)C32)OCO4)cc(OC)c1O (some centres not stated) | -37.1 |  | 
63 | COC(=O)[C@@H](N)CCCN=C(N)N[N+](=O)[O-] |  | inactive | 
64 | CCCC[N+]1(C)[C@H]2CC(OC(=O)[C@H](CO)c3ccccc3)C[C@H]1[C@H]1O[C@H]12 (some centres not stated) |  | inactive | 
65 | CN1[C@H]2CC(O)C[C@H]1[C@H]1O[C@H]12 (some centres not stated) |  | inactive | 
66 | CC(C)(O)C(=O)Nc1ccc([N+](=O)[O-])c(C(F)(F)F)c1 | -26.8 |  | 
67 | CCN1C[C@]2(OC(=O)c3ccccc3NC(C)=O)CC[C@H](OC)[C@@]34[C@H]5CC6[C@@H](OC)C[C@](O)(C(C[C@@H]23)[C@@H]14)[C@@]5(O)[C@@H]6OC |  | inactive | 
